Compound activity as filed in PubChem.
Most compounds without a hit are left out; they make up all but 4.1% or so of the library.
DAX1 inh-1 – DAX1 (NR0B1) inhibitors, primary screen, cell-based, HEK293, Gal4-DAX1, luciferase luminescence | 340,000 tested, 0.99% active | inhibition, % at 6.75 µM | AID 504766, 2011 | HEK293 Gal4-DAX1 luciferase reporter;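 active means inhibition above the mean over all tested compounds plus 3 SD, cut at about 4.2% in these data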;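 further: 0% = DAX1-transfected cells with DMSO and 100% = empty-vector control cells with DMSO; inhibition shows as a rise in luminescence from relieved DAX1 repression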
Target sequence (P51843 207-470 limits assumed): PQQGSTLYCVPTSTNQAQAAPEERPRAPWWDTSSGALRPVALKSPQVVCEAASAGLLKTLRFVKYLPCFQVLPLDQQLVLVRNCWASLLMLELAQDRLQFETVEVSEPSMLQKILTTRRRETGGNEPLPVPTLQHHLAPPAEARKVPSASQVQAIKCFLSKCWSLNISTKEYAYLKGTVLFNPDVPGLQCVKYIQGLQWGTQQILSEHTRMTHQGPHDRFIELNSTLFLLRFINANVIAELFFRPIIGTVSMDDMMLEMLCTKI
hcDAF12 agonist – H. contortus DAF-12 nuclear receptor activators, primary screen, cell-based, luminescence, HEK293, lit1-tk-luc reporter. HEK293 hcDAF-12 lit1-tk-luc reporter; 0% DMSO, 100% Δ7-dafachronic acid. activation, % at 6.8 µM. 370,000 tested, 1.4% active. AID 652067, 2013;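 active means activation above the mean of all tested compounds plus 3 SD, cut at about 5.5% in these data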;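 further: 100% = response to 3 µM Δ7-dafachronic acid high control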
DAX1 inh-2 – DAX1 (NR0B1) inhibitors on StAR promoter, primary screen, cell-based, luminescence, SF-1 (NR5A1), full-length DAX-1 | inhibition, % at 6.8 µM | AID 652010, 2013 | HEK293T StAR-luciferase reporter, SF-1/DAX-1 repression relief | 370,000 tested, 1.1% active;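 active means inhibition above the mean over all tested compounds plus 3 SD, cut at about 3.6% in these data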;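 further: 0% = DAX-1 cells with DMSO and 100% = cells lacking DAX-1 with DMSO; higher inhibition means more luminescence from relief of DAX-1 repression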
hgDAF-12 ag – H. glycines DAF-12 receptor agonists, primary screen, cell-based, luminescence, HEK293, GAL4 fusion, UAS-luciferase; AID 687014, 2013; Nuclear hormone receptor DAF-12 (Heterodera glycines), GAL4 fusion; HEK293 GAL4-hgDAF12 UAS-luciferase reporter, agonist luminescence; normalized to butyrate control; activation, % at 6.8 µM; 370,000 tested, 1.8% active;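 active means activation above a cutoff set at the mean of all screened compounds plus 3 SD, cut at about 10% in these data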;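 further: 0% = DMSO wells and 100% = sodium butyrate wells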
ssDAF-12 act – S. stercoralis DAF-12 nuclear receptor activators, primary screen, cell-based, luminescence, HEK293, GRIP1 co-expression, lit1-tk-luc; activation, % at 6.8 µM; Nuclear hormone receptor DAF-12 (Strongyloides stercoralis); 370,000 tested, 1% active; HEK293 ssDAF-12/GRIP1 lit1-tk-luc reporter; % of 3 µM dafachronic acid response;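 active means activation above the mean over all tested compounds plus 3 SD, cut at about 0.9% in these data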;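 further: 0% = DMSO-only wells and 100% = 3 µM delta7-dafachronic acid wells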
DAX1 inh confirm – DAX1 (NR0B1) inhibitors relieving SF-1 repression, confirmation, cell-based, luminescence, HEK293T, full-length DAX-1, SF-1 activated StAR promoter; shares compounds with DAX1 inh-2; HEK293T StAR-promoter luciferase reporter, SF-1/DAX-1 repression; inhibition, % at 6.8 µM; 2,400 tested, 87% active; AID 652134, 2013;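 active means inhibition above the average of every tested compound plus 3 SD, cut at about 3.8% in these data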;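 further: 0% = DAX-1 cells with DMSO and 100% = no DAX-1 control cells with DMSO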
SF1 mutant ctr – StAR reporter signal changes without DAX1, counter-screen for DAX1 inhibitor project, cell-based, luminescence, AF-2 mutant SF-1, transactivation; shares compounds with DAX1 inh-2; HEK293 StAR-luciferase, SF-1 AF2 mutant; inhibition, % at 6.8 µM; 2,400 tested, 78% active; AID 652136, 2013;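 active means inhibition above the mean of all tested compounds plus 3 SD, cut at about 3% in these data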;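 further: 0% = DAX-1 transfected cells with DMSO and 100% = cells without DAX-1 with DMSO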
Active calls of the source: *; x = no result given.

SMILES | DAX1 inh-1 | hcDAF12 agonist | DAX1 inh-2 | hgDAF-12 ag | ssDAF-12 act | DAX1 inh confirm | SF1 mutant ctr
Cc1cc(C)c(NC(=O)Nc2ccc3c(c2)OCO3)c(C)c1 | 2 | 2 | 4.7* | 4 | 0 | 2 | 3.4*
COc1cccc(C(=O)NCCS(=O)(=O)NCCc2ccccc2)c1 | 1 | 3 | 4.0* | 8 | 0 | x | x
Cn1cccc1C(=O)OCC(=O)Nc1ccc2c(c1)OCCO2 | 0 | 4 | 7.1* | 11* | 0 | 12* | 7.0*
O=C(CN(Cc1ccccc1)C(=O)CCC(=O)Nc1nccs1)NCc1ccc(F)cc1 | 1 | 0 | 0 | -2 | -1 | x | x
COc1ccc(C(=O)/C=C/c2ccccc2)c(O)c1 | 1 | 1 | 1 | 8 | -1 | x | x
O=C(CNC(=O)c1ccccc1F)OCc1nc2ccccc2s1 | 1 | 4 | 0 | 4 | 0 | x | x
COC(=O)[C@]12CCCCC=C1N(Cc1ccc(OC)cc1)C(=O)[C@@H]2CC(=O)NCc1cccc(C(F)(F)F)c1 | x | -2 | 0 | 0 | -2 | x | x
O=C(CNC(=O)c1cccs1)Nc1ncccc1O | 0 | 2 | 4.5* | 0 | -1 | 3 | 2
Cc1cccc(OCCn2c(=O)n(C)c3ccccc32)c1 | 3 | 3 | 5.8* | 13* | -1 | 7.2* | 4.3*
CC1(C)CC(=O)C=C(c2ccc(-c3ccc4[nH]ccc4c3)cc2)C1=O | -1 | 4 | 5.3* | 7 | 0 | 12* | 0
CC(C)c1ccc(Oc2cccc3c2S(=O)(=O)N([C@H](C)c2ccccc2)C[C@@H](COCc2ccccc2)O3)cc1 | x | 1 | 0 | 2 | -1 | x | x
CCOc1ccc(OCc2cccc(C(=O)N3CCOCC3)c2)cc1 | -6 | 5 | 5.8* | 10 | 1.4* | 11* | 7.7*
CN(Cc1ccccc1)C(=O)OCc1cn(Cc2ccccc2F)nn1 | x | -1 | 0 | 1 | -2 | x | x
C=CCn1c(=O)c(C(=O)Nc2ccccc2C)c(O)c2ccccc21 | 0 | 5 | 1 | 4 | 1 | x | x
C/C(=N\NC(=O)c1ccoc1C)c1ccc(Br)s1 | 2 | 2 | 5.8* | 10 | -1 | 2 | 0
CNc1nc(N)c([N+](=O)[O-])c(Nc2ccccc2)n1 | x | -1 | x | -2 | -1 | x | x
O=C(N1CCc2ccccc2C1)n1cc(C(O)(c2ccccc2)c2ccccc2)nn1 | x | -5 | x | -10 | -2 | x | x
CC(Oc1ccc(Br)cc1)C(=O)N1CCc2ccccc21 (configuration not stated) | 0 | -1 | -1 | 1 | -1 | x | x
O=C(Nc1ccccc1Cl)NC1CCCCCCC1 | 2 | 1 | 5.2* | 6 | -1 | 3.8* | 2
Cc1ccc(Cn2cc(CN3CC(N4CCN(C5CCN(C)CC5)CC4)CS3(=O)=O)nn2)cc1 (configuration not stated) | x | 0 | 4.7* | -2 | -1 | 3 | 4.1*
COc1cc2cc(C(=O)NC(C)c3cccc4ccccc34)c(N)nc2cc1OC (configuration not stated) | x | -3 | 5.1* | 2 | -1 | 2 | -1
CCCCCN1CCCCC(NC(=O)CSc2ccccc2)C1=O (configuration not stated) | x | -2 | 0 | 1 | -1 | x | x
Cc1cc(C(=O)COC(=O)c2nccnc2N)c(C)n1C | 1 | 3 | 2 | 8 | -1 | x | x
N#Cc1ccccc1OCC(=O)Nc1cc(S(=O)(=O)N2CCCCC2)ccc1N1CCOCC1 | -1 | -2 | 6.0* | -2 | -1 | -1 | -2
O=C(O)c1cccnc1Sc1ccccc1 | 1 | -2 | 0 | -1 | -1 | x | x
SMILES | DAX1 inh-1 | hcDAF12 agonist | DAX1 inh-2 | hgDAF-12 ag | ssDAF-12 act | DAX1 inh confirm | SF1 mutant ctr
Cc1cccc(NC(=O)c2ccccc2O)c1C | 1 | 5 | 0 | 5 | -1 | x | x
Cc1ccc(C)c(NC(=O)CN(C)C(=O)c2cc3ccccc3oc2=O)c1 | 1 | 3 | 5.9* | 6 | 0 | 6.8* | 5.6*
O=C(Nc1ccc2oc(-c3ccccc3Cl)nc2c1)c1ncn[nH]1 | 3 | 5.8* | 6.7* | 10 | 0 | 14* | 7.9*
CC(=O)C1=C(C)N(Cc2ccc(F)cc2)C(=S)NC1c1cccc(Br)c1 (configuration not stated) | x | -2 | 1 | 1 | -1 | x | x
Oc1ccc(C=NN=Cc2ccco2)c(O)c1 | 5.5* | 1 | 4.6* | 9 | 0 | 7.2* | 4.8*
CC1(C2CC2)NC(=O)N(CC(=O)N2CCN(c3ccccc3)CC2)C1=O (configuration not stated) | 0 | 0 | 6.7* | 1 | -1 | 0 | 0
Oc1ccc(C[C@H]2CNC(=S)N2CC2CCCN2C[C@H](Cc2ccccc2)N2C[C@H](Cc3ccc(O)cc3)N(CC3CCCCCC3)C2=S)cc1 (some centres not stated) | -1 | 0 | 4.9* | -1 | -1 | 2 | 1
COc1ccc(N2C(=O)c3[nH]nc(-c4ccccc4)c3C2c2cccc(C(F)(F)F)c2)cc1 (configuration not stated) | x | -1 | -1 | -3 | -1 | x | x
O=C(NC1CCCCC1)c1ccc2ccccc2c1 | 4.8* | 3 | 5.8* | 6 | -1 | 7.5* | 5.1*
Cc1ccc2nc3n(c(=O)c2c1)-c1ccc(Cl)cc1C(=O)NC3Cc1ccccc1 (configuration not stated) | x | 2 | -1 | 0 | -1 | x | x
CC(=O)c1cccc(OCc2cc(C(=O)N(C)CCc3cnn(C)c3)no2)c1 | 0 | 2 | 2 | 1 | -1 | x | x
CCn1c(=O)c(C(=O)CC#N)c(N)n(Cc2ccccc2)c1=O | 4.9* | -2 | 1 | -3 | -1 | x | x
